Sampled rows, rich in hits. Any-hit rate of the full collection: about 1.2%.
GLA inh pH 4.5 = blocks human alpha-galactosidase A at pH 4.5; P06280; purified enzyme, 4-MU-alpha-Gal fluorescence, pH 4.5; activity change, negative = inhibition, % at 105 µM; 230,000 tested, under 10 active; AID 1467;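 note: 0% = full activity with enzyme and -100% = basal without enzyme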
HttQ103 aggreg = reduces HttQ103-GFP aggregates in PC12 cells | PC12 HttQ103-GFP aggregates, Acumen cytometry, 40 h | Potency, µM (doses to about 46.1 µM), for the others: at the highest dose activity change, negative = inhibition, most hits filed as inhibitors | hit rate 1.1% among 220,000; note: potency is the fitted concentration of half-maximal effect; % is set by controls: 0 for no effect and ±100 for the full control effect; nearly all actives have a fitted effect of over 60% in size
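Steps: seed 1500 PC12 HTTQ103-GFP cells/well; add tebufenozide, 100 nM final; add compound titration; add ATPLite reagent; quantify GFP aggregates by laser scanning cytometry.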
PKM2 act = PKM2 (human) enzyme activation. purified PKM2, Kinase-Glo ATP luminescence, activation; response scale: 0% is enzyme alone, no compound. P14618. hit rate 0.34% among 260,000. AID 1631. Potency, µM (doses to about 57.5 µM), for the others: top-dose activation, usual class: activators; note: potency is the fitted concentration of half-maximal effect; % is set by controls: 0 for no effect and ±100 for the full control effect; nearly all actives have a fitted effect of over 55% in size
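ATP formation by purified human PK-M2, quantified via coupled luciferase luminescence after 1 h at room temperature with 0.1 mM ADP and 0.5 mM PEP final.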
HTT cytoprotect = protects HTT-Q103 PC12 cells, measured by ATP | hit rate 0.14% among 230,000 | PC12 HTT-Q103 induced, cytoprotection, ATP luminescence, 40 h | AID 1471 | Potency, µM (top dose mostly 56.4 µM), for inactives: cytoprotection (ATP increase), most hits filed as activators; note: potency is the fitted concentration of half-maximal effect; % of control where 0% means no effect; nearly all actives have a fitted effect of over 45% in size
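Cells were plated at 1500 per well in phenol red-free DMEM with 5% equine and 5% calf serum. Tebufenozide (100 nM final) and compounds were added, then ATPlite reagent, and luminescence was read.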
aGal spleen mod = alpha-galactosidase A (human) modulation. P06280. hit rate 0.008% among 240,000. human spleen homogenate, 4MU-alpha-Gal fluorescence, 40 min. AID 2107. Potency, µM (series often up to 80 µM), inactives show at the top dose activity change, negative = inhibition, actives largely listed as inhibitors;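 note: potency is the fitted concentration of half-maximal effect; 0% = enzyme with vehicle and -100% = no enzyme basal signal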
Target sequence (P06280 32-429 limits assumed): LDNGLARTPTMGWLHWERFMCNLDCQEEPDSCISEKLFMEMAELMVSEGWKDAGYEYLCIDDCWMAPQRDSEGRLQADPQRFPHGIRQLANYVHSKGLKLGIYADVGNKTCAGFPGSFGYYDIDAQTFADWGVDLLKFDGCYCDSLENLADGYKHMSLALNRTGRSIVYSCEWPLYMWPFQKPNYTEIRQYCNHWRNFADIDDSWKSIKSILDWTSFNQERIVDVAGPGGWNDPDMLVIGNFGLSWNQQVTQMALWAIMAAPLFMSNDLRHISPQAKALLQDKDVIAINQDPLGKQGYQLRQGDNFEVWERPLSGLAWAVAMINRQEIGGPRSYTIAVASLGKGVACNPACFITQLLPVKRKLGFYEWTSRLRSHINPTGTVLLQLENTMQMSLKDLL
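Fluorogenic readout (Ex 365/Em 440 nm) of 4-methylumbelliferone released from 1 mM 4-MU-alpha-galactoside by spleen homogenate, 40 min at 37C, pH 5.0. Data normalized to no-enzyme and enzyme controls; Hill-equation AC50 from compound titrations.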
* marks the source's active call; other numbers are inactive results; u = inconclusive; x = not tested or not shown; [ ] = dose if it differs, or a comment. Calls come from the whole dose curve; as a rule, active = well fitted curve in the direction sought with a large enough effect; inconclusive = small, poorly fitted or top-dose-only effect, or another doubt; inactive = no such curve, though single readings can be large; an effect the other way counts as inactive or inconclusive.

SMILES	GLA inh pH 4.5	HttQ103 aggreg	PKM2 act	HTT cytoprotect	aGal spleen mod
CCn1cc(C(=O)NCc2ccco2)c(=O)c2cc(S(=O)(=O)N3CCC(C)CC3)ccc21	-10	u	-19%	-62%[0.074 µM]	5%
Cc1cc(O)c2c(c1O)C(=O)C(O)=C(O)C2=O	-4	x	x	-31%	20%
Nc1nnc(SCC(=O)c2ccc3c(c2)NC(=O)CO3)s1	2	-7%	28µM*	-12%	1%
Cc1ccc(C)c(S(=O)(=O)Nc2ccccc2C(=O)Nc2cc(C)on2)c1	0	10µM*	0%	-65%	13%
COc1ccccc1N1CCN(C(=O)c2ccc(CSc3ccccc3)cc2)CC1	-18	22µM*	u	x	1%
N#CCCn1c(=O)c(-c2ccc(F)cc2)nc2cnc(Oc3cccc(Cl)c3)nc21	x	x	x	3.2µM*	3%
COC(=O)c1ccc(N/C(C)=C/C(=O)c2ccc(C)o2)cc1	-2	4µM*	-1%	-7%	3%
CCCCOc1ccccc1NC(=O)c1scc2c1OCCO2	-11	13µM*	7%	-49%	0%
CC(Cc1ccccc1)C(=O)NCCc1c[nH]c2ccccc12 (configuration not stated)	-21	x	4%	-52%	-11%
Oc1ccc(CN2CCN(Cc3ccccc3)CC2)c2cccnc12	0	3%	0%	-4%	0%
CC(=O)OCC(=O)Nc1ccc([N+](=O)[O-])cc1Cl	10	-10%	10%	-27%	-8%
N=c1c2c(n(Cc3ccc(F)cc3)c3c1CCC3)CCCC2	-6	u	0%	-40%	4%
O=C(NNC(=S)Nc1ccc(Cl)cc1)c1ccccc1OC(F)F	-5	13µM*	-4%	x	-1%
O=C(CCN1CCCCC1)c1csc2ccccc12	x	x	x	-9%[10 µM]	x
Fc1ccc(CSc2ncnc3ccccc23)cc1	-3	16%	25µM*	-17%[10 µM]	0%
COc1ccc(-c2nc3cnc(N4CCOCC4)nc3n(-c3ccc(OC)cc3)c2=O)cc1	x	x	x	-38%	22%
OC[C@@H](O)[C@@H](O)[C@@H](O)[C@@H](O)c1nc2ccc(Cl)cc2[nH]1	x	x	x	1%[10 µM]	x
COc1ccc(C2C=C(c3ccc(C)cc3)Nc3ncnn32)cc1 (configuration not stated)	-4	-7%	-6%	-15%	u
CCCc1cc2c(c(=O)o1)C(O)C1OC1C2=O (configuration not stated)	x	x	x	-62%[10 µM]	-2%[17.5 µM]
N#C/C(=C\Nc1ccc(Cl)cn1)S(=O)(=O)c1ccccc1	0	9%[9.22 µM]	16µM*	14%[10 µM]	2%
NC(=O)COC(=O)c1ccc(S(=O)(=O)N2CCCCCC2)cc1	-7	14%	-2%	25%[1.9 µM]	-7%
Cc1cc(-c2nnc(SCC(=O)Nc3nccs3)o2)no1	2	2%[9.22 µM]	16µM*	23%[10 µM]	6%
CCS(=O)(=O)Nc1ccc(C2=NN(C(=O)c3ccco3)C(c3cccc(F)c3)C2)cc1 (configuration not stated)	2	-30%	u	0%	-1%
CCN1CCN(CC(=O)Nc2nc3ccc(C)cc3s2)CC1	x	x	0%[11.5 µM]	x	x
CC(=O)c1ccc(-n2c(CCC(=O)O)ccc2-c2cccs2)cc1	-22	-5%	u	-45%	-2%
CC1(C)OC2OC(C(=O)N/N=C/c3cc(Br)ccc3O)C3OC(C)(C)OC3C2O1 (configuration not stated)	-21	10µM*	0%	16%[10 µM]	-15%
CC(Oc1ccc(Cl)cc1Cl)c1nc(-c2ccc(NC(=O)c3cccnc3)cc2)no1 (configuration not stated)	-16	7.9µM*	-1%	-41%	-11%
Cc1nn(Cc2cccc(C(=O)NC34CC5CC(CC(C5)C3)C4)c2)c(C)c1Br	-9	20µM*	-16%	13%[10 µM]	5%
